In PubChem BioAssay AID588591 (National Center for Advancing Translational Sciences (NCATS), 2011):
Hit rate of the full screen: of about 390,000 compounds, about 4,700 (1.2%) were called active. Entries that show only a call come without a potency. Another 4% or so got no clear call; they are omitted. Calls come from the whole dose curve; as a rule, active = well fitted inhibition curve with a large enough effect; inconclusive = small, poorly fitted or top-dose-only effect, or another doubt; inactive = no such curve, though single readings can be large or run the other way. For the sample, actives were picked, then their nearest neighbours and some compounds at random.

Target: DNA polymerase eta (Homo sapiens) (UniProt Q9Y253)
Assay: qHTS for Inhibitors of Polymerase Eta
Conditions: recombinant Pol eta, fluorescent DNA replication assay; series mostly up to 114 µM
Outline: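 Pol eta (10 nM) was preincubated with compounds for 15 min at room temperature, after which fluorescent replication substrate (50 nM final) was added to start the reaction. Fluorescence was read kinetically at 0 and 10 min.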
Potency is the fitted concentration of half-maximal effect.

DNA polymerase eta (Homo sapiens), sequence (Q9Y253 whole entry, looked up): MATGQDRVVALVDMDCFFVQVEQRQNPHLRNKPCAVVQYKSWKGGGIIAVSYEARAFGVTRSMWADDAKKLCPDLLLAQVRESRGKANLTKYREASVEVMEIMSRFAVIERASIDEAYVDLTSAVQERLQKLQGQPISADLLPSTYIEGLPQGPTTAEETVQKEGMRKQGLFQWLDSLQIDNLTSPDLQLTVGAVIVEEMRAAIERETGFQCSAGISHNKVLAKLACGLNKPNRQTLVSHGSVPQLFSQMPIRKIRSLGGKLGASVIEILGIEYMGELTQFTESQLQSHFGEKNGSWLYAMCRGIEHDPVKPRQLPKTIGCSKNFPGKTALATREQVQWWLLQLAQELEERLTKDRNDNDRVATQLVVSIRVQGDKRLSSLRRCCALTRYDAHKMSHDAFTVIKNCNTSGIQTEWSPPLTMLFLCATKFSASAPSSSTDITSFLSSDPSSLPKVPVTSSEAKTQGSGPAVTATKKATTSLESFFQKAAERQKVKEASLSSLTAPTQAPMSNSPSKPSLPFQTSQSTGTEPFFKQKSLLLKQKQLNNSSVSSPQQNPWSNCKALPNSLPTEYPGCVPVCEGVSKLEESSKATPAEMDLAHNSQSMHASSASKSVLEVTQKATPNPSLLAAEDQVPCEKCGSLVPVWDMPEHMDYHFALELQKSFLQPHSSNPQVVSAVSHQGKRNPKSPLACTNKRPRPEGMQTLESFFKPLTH

SMILES	Potency
CCCCN1CC(c2nc3ccccc3n2CCCCOc2ccc(C)cc2C)CC1=O (stereo not drawn)	inactive
Cc1ccc(NC(=O)Nc2sc3nc4n(c(=O)c3c2C)CCC(C)CC4)c(Cl)c1 (stereo not drawn)	inactive
Cc1ccccc1NC(=O)c1c(NC(=O)c2ccccc2F)sc2c1CCC(C)C2 (stereo not drawn)	inactive
O=C(COC(=O)c1cc(=O)[nH]c2ccccc12)Nc1nc(-c2cccc(Br)c2)cs1	inactive
O=C(CSc1ncc(-c2ccccc2)[nH]1)Nc1ccc(F)cc1F	inactive
O=Cc1ccc(OCc2cn3ccccc3n2)cc1	inactive
CC(=O)N(C1=C(Cl)C(=O)c2ccccc2C1=O)c1ccc(C(=O)O)cc1	20 µM (active)
COc1ccc(Cn2ccnc2SCC(=O)NCc2ccco2)cc1	inactive
Cc1cccc(C(C)C)c1NC(=O)C(NS(=O)(=O)c1cccc2nsnc12)c1ccccc1 (stereo not drawn)	inactive
O=C(CC(c1cccs1)N1Cc2ccccc2C1=O)Nc1ccc(F)cc1F (stereo not drawn)	inactive
CCOC(=O)c1c(N)n(-c2cccc(C)c2C)c2nc3ccccc3nc12	inactive
COc1cc(CNCCSc2nnnn2C)ccc1OCc1ccc(Cl)cc1Cl	inactive
CN1C(=O)/C(=C/c2ccco2)SC1=Nc1cccc(C(=O)O)c1	35.5 µM (active)
COCCNC(=S)Nc1cc(S(=O)(=O)N2CCOCC2)ccc1N1CCCCC1	inactive
CCC(=O)N1CCc2cc(CNS(=O)(=O)c3ccc(Br)s3)ccc21	inactive
Cc1ccccc1CS(=O)(=O)CC1Nc2ccc(C(=O)NCc3ccc(Cl)cc3)cc2NC1=O (stereo not drawn)	inactive
COCCCn1c(Cc2csc(Nc3cccc(Cl)c3)n2)nnc1SCC(=O)OC1CCCCC1	7.94 µM (active)
CC(C)(C)C1C/C(=C/c2ccco2)C(=O)/C(=C/c2ccco2)C1 (stereo not drawn)	28.2 µM (active)
COc1ccccc1OCCCn1c(-c2ccc(Cl)cc2)nc2ccccc2c1=O	inactive
COc1ccccc1-n1c(SCC(=O)O)nc2sc3c(c2c1=O)CCC3	inactive
O=C(CSc1nnc(-c2ccncc2)n1-c1ccccc1)Nc1ccc(Cl)c(Cl)c1	inactive
Cc1nc2c(C(=O)NCc3ccc4c(c3)OCO4)c[nH]n2c(=O)c1Cc1ccccc1F	89.1 µM (active)
COc1ccc(CCNCc2c(C(=O)O)c(C)n(Cc3cccc(C)c3)c2C)cc1OC	inactive
Cc1cc(C)c2oc(C(=O)Nc3ccc(S(=O)(=O)N4CCCCCC4)cc3)cc(=O)c2c1	inactive

SMILES	Potency
Cc1c(C)n2c(SCC(=O)N3CCCC3)nnc2[nH]c1=O	inactive
O=C(NCc1ccc(F)cc1)c1ccc2nc(N3CCCCC3)sc2c1	inactive
Cc1ccc(Cl)cc1-n1ncc2c(N3CCC(C(N)=O)CC3)ncnc21	inactive
COc1ccccc1C(=O)N/C(=C/c1ccco1)C(=O)Nc1ccc(C(=O)O)cc1	17.8 µM (active)
COc1cccc(-n2c(=O)c3c(C)c(C(=O)N(C)C)sc3n(Cc3cccc(C)c3)c2=O)c1	inactive
c1ccc(CSc2nnc(-c3ccco3)c(-c3ccco3)n2)cc1	22.4 µM (active)
CCc1cc(C(=O)Nc2nnc(C3CC3)s2)sc1C	50.1 µM (active)
COc1ccc(C(=O)Nc2nonc2-c2ccc(OC)c(OC)c2)cc1Cl	inactive
CCc1nnc(NC(=O)Cc2cccs2)s1	35.5 µM (active)
COc1ccc(C2Sc3ccccc3NC3=C2C(=O)c2ccccc23)c(OC)c1OC (stereo not drawn)	inactive
CCOc1ccc(C2C(C(=O)Nc3ccc(Cl)cc3)=C(C)Nc3nc(C(F)(F)F)nn32)cc1 (stereo not drawn)	inactive
O=C(CCS(=O)(=O)c1cc(Br)cc2c1N(C(=O)C1CC1)CC2)Nc1ccc(Br)cc1F	inactive
Cc1c(C(=O)NC2CCCCC2)oc2ccccc12	inactive
CCCNC(=O)CCC(=O)N1Cc2ccccc2Oc2ncccc21	inactive
Cn1nnnc1SCc1cc(=O)[nH]c2ccccc12	inactive
COc1ccccc1CNC(=O)C(=O)NCC(c1cccs1)S(=O)(=O)c1cccs1 (stereo not drawn)	inactive
Cc1ccc(-c2nc(SCc3ccc(Br)cc3)n3[nH]c(=O)cc3n2)cc1	20 µM (active)
COc1cc(Cl)ccc1Nc1ncc(C(=O)N2CCN(c3ccccc3OC)CC2)c2ccccc12	inactive
CC(C)C1N=C2c3ccccc3N=C(SCC(=O)c3ccc(O)c(O)c3)N2C1=O (stereo not drawn)	2.24 µM (active)
CC1CCCN(c2nc3c(S(=O)(=O)c4ccc(C(C)C)cc4)nnn3c3ccsc23)C1 (stereo not drawn)	inactive
COc1ccc(CNC(=O)c2cc3c(-c4ccccc4F)nn(C)c3s2)c(OC)c1	inactive
CCOC(=O)c1cc2c(=O)n3ccccc3nc2n(CCCOC)c1=NC(=O)C(C)(C)Oc1ccc(Cl)cc1	inactive
CCn1c(SCC(=O)NCc2ccco2)nnc1-c1ccc(N)cc1	inactive
Cc1cc(Cl)ccc1OCC(=O)N(Cc1ccc(N(C)C)cc1)C1CCS(=O)(=O)C1 (stereo not drawn)	inactive
